High-throughput results (PubChem)
Compounds with a hit are over-represented: about 6.8% of the library has one in this group of screens.
Spn DPM-DC inh: S. pneumoniae DPM-DC inhibitors, primary screen, biochemical, PK/LDH-coupled NADH fluorescence; diphosphomevalonate decarboxylase (Streptococcus pneumoniae D39); purified DPM-DC; calls only at 10 µM; 0.49% of 65,000 active; AID 556, 2006;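 active means the 320 compounds with the highest percent inhibition in the single-dose primary screen, excluding strongly autofluorescent ones, cut at about 32% in these data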;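 further: kinetic rate of NADH fluorescence loss reporting ADP formed by the decarboxylase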
Abs 340nm: compound light absorbance at 340 nm, profiling panel, artefact control, biochemical, MLSMR library, data from PS, PMK, MK assays | compound absorbance at 340 nm, fold over control | fold change at 10 µM | 65,000 tested, under 10 active;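 active means at 10 µM dose, initial 340 nm absorbance at least 2 fold that of control wells; inactive means change under 2 fold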;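 further: initial absorbance extrapolated from kinetic A340 decline of NADH oxidation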
Spn PMK inh: S. pneumoniae PMK inhibitors, primary screen, biochemical, mevalonate pathway, pilot trial included; phosphomevalonate kinase (Streptococcus pneumoniae D39); purified PMK, PK/LDH-coupled NADH absorbance 340 nm; inhibition, % at 10 µM; 0.49% of 65,000 active;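 active means top-ranked compounds by inhibition in the single 10 µM screen, taking a fixed number of the strongest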;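 further: 0% = full reaction with DMSO carrier and 100% = background rate without enzyme reaction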
MK inhibit: S. pneumoniae MK inhibitors, primary screen, biochemical, PK/LDH-coupled NADH absorbance. mevalonate kinase [Streptococcus pneumoniae D39]. purified MK, PK/LDH-coupled NADH absorbance 340 nm. inhibition, % at 10 µM. 0.48% of 65,000 active. AID 555, 2006;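 active means ranked among the strongest by inhibition in the single 10 µM screen, a fixed top-ranked set picked for dose follow-up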
NADH enzymes: inhibitors of PK/LDH coupling enzymes, profiling panel, artefact control, biochemical, MLSMR library | 0.02% of 65,000 active | coupled PK/LDH NADH assays, four targets | IC50, µM (highest dose often 10 µM), without a hit: at the top dose inhibition;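 active means single-dose screening hits from any of four coupled enzyme assays that gave an IC50 when retested across doses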;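 further: the DPM-DC format reads NADH fluorescence rather than 340 nm absorbance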
Autofluor 339: intrinsic fluorescence of library compounds, ex339/em460 – biochemical, MLSMR library, data from DPM-DC assay, artefact control, profiling panel | compound autofluorescence, ex339/em460 nm, NADH buffer; stronger effect = higher value; 1 = no-compound wells, NADH background | 5.5% of 65,000 active | fluorescence fold increase at 10 µM | AID 709, 2007;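 active means at 10 µM, mean starting fluorescence two-fold or more over control wells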;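 further: signal is the first read of a kinetic run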
* hit, by the source's call.

COc1ccc(-c2nc(C#N)c(NCCN(C)C)o2)cc1 was read as Abs 340nm 1.08, Spn PMK inh 9.0, MK inhibit 6.0, NADH enzymes 8.0% and Autofluor 339 2.14*.
For Cc1cc(NC(=O)CN2CCN(Cc3ccccc3)CC2)nc2c1c(=O)oc1ccccc12 the results were Spn DPM-DC inh inactive, Abs 340nm 1.07, Spn PMK inh 4.0, MK inhibit 7.0, NADH enzymes 5.0% and Autofluor 339 1.18.
Screening CCC(=O)N1CN(S(=O)(=O)c2ccc(C)cc2)CC1C (stereo not drawn) returned Spn DPM-DC inh inactive, Abs 340nm 1, Spn PMK inh 14.0, MK inhibit 0.0, NADH enzymes 5.0% and Autofluor 339 1.02.
`COC(=O)c1ccc(Cc2ccc(C(=O)OC)o2)o1` gave Spn DPM-DC inh inactive, Abs 340nm 0.99, Spn PMK inh 19.0, MK inhibit 0.0, NADH enzymes 6.0% and Autofluor 339 0.99.
`Cc1ccc(OCCNC(=O)c2ccco2)cc1C` gave Spn DPM-DC inh inactive, Abs 340nm 1.01, Spn PMK inh 6.0, MK inhibit 2.0, NADH enzymes 3.0% and Autofluor 339 1.12.
`O=C1CC(c2ccccc2)Cc2nc(N3CCc4ccccc43)ncc21` (stereo not drawn) gave Abs 340nm 1.03, Spn PMK inh 16.0, MK inhibit 4.0, NADH enzymes 4.0% and Autofluor 339 3.01*.
Screening CC(CC(=O)NCc1ccccc1)C1CCCO1 (stereo not drawn) returned Spn DPM-DC inh inactive, Abs 340nm 1, Spn PMK inh 8.0, MK inhibit 6.0, NADH enzymes 3.0% and Autofluor 339 1.03.
For CCN1CCN(C(c2cc3cc4c(cc3[nH]c2=O)OCO4)c2nnnn2C(C)(C)CC)CC1 (stereo not drawn) the results were Abs 340nm 1.06, Spn PMK inh 6.0, MK inhibit 10.0, NADH enzymes 8.0% and Autofluor 339 4.01*.
Screening COc1ccc(-c2nc(C#N)c(N3CCOCC3)o2)cc1OC returned Abs 340nm 1.03, Spn PMK inh 9.0, MK inhibit 11.0*, NADH enzymes 8.0% and Autofluor 339 3.07*.
`CCCc1nc2oc(C(=O)OCC)c(N)c2c2c1COC(C)(C)C2` gave Abs 340nm 1.08, Spn PMK inh 1.0, MK inhibit 2.0, NADH enzymes 2.0% and Autofluor 339 3.93*.
`NC(=O)C1CCN(c2nc(-c3ccccc3)nc3ccccc23)CC1` gave Spn DPM-DC inh inactive, Abs 340nm 1.03, Spn PMK inh 6.0, MK inhibit 6.0, NADH enzymes 1.0% and Autofluor 339 1.02.
For CN(C)c1nc(N)nc(Cn2ccnc2)n1 the results were Spn DPM-DC inh inactive, Abs 340nm 1.07, Spn PMK inh 0.0, MK inhibit 4.0, NADH enzymes 1.0% and Autofluor 339 1.09.
Screening CCc1cc(C(=O)Cc2nc3ccccc3[nH]2)c(O)cc1O returned Spn DPM-DC inh inactive, Abs 340nm 1.18, Spn PMK inh 12.0, MK inhibit 10.0, NADH enzymes 16.0% and Autofluor 339 2.29*.
Screening CC(Oc1ccc2oc(-c3ccccc3)c(C(=O)O)c2c1)C(=O)O (stereo not drawn) returned Abs 340nm 1.01, Spn PMK inh 2.0, MK inhibit 5.0, NADH enzymes 2.0% and Autofluor 339 2.42*.
For CCSc1nc(-c2cccs2)nc2c1c(=O)n(C)c(=O)n2C the results were Spn DPM-DC inh inactive, Abs 340nm 1.08, Spn PMK inh 0.0, MK inhibit 0.0, NADH enzymes 1.0% and Autofluor 339 1.27.
